Data from the supplement of paper PMC11383364.
± gives the standard deviation of the averaged measurements.

system: SUM149; experiment: percent difference in area under dose-response curve of relative cell number, RPMI vs HPLM; higher = drug relatively more effective in HPLM than RPMI (negative = less effective in HPLM); conditions: treatment time: 72 h; dose range: 10-point, 1 nM to 20 µM; media compared: RPMI vs HPLM
Experimental: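 SUM149 triple-negative breast cancer cells, 500 cells/well in 384-well plates, were grown in RPMI or human plasma-like medium (HPLM) with 5% dialyzed FBS. They were pin-transferred with an anticancer plus metabolic-inhibitor library in 10-point dose series (20 µM to 1 nM). After 72 h, cells were fixed, stained with bisbenzimide and counted by Acumen plate cytometry. The AUC of relative survival vs dose was computed per medium, and the percent difference in AUC between RPMI and HPLM is reported.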

For CC(=O)Nc1nc(C)c(-c2ccc(Cl)c(S(=O)(=O)NCCO)c2)s1, which “percent difference in area under dose-response curve” value (from here on “percent difference in area”) is on record?
Its value is -8.79%.

O=C(NCC1(c2nc(-c3ccccc3)cs2)CCOCC1)c1cccc(-c2noc(C(F)(F)F)n2)c1 was tested. Which “percent difference in area” value did it give?
Its value is 0.481%.

COc1cc2nccc(Oc3ccc(NC(=O)NC4CC4)c(Cl)c3)c2cc1C(N)=O was tested. Which “percent difference in area” value did it give?
Its value is 5.17%.

How did the “percent difference in area” value turn out when CN[C@H]1CN(c2ccc3c(=O)c(C(=O)O)cn(-c4nccs4)c3n2)C[C@@H]1OC [Voreloxin] was run?
Its value is -18%.

How did the “percent difference in area” value turn out when CN1CC[C@H](c2c(O)cc(O)c3c(=O)cc(-c4ccccc4Cl)oc23)[C@H](O)C1 [Flavopiridol] was run?
The value was -2.56%.

Which “percent difference in area” value does the source give for CCN(CC)CCCCNc1ncc2cc(-c3cc(OC)cc(OC)c3)c(NC(=O)NC(C)(C)C)nc2n1 here?
Its value is 1.69%.

Which “percent difference in area” value does the source give for COc1ccc(C2=N[C@H](c3ccc(Cl)cc3)[C@H](c3ccc(Cl)cc3)N2C(=O)N2CCNC(=O)C2)c(OC(C)C)c1 [Nutlin3b] here?
Its value is 2.03%.

For COc1ccc(-c2ccc3c(N4CCOC[C@@H]4C)nc(N4CCOC[C@@H]4C)nc3n2)cc1CO, which “percent difference in area” value is on record?
The value was -2.88%.

With CC[C@@H]1C(=O)N(C)c2cnc(Nc3ccc(C(=O)NC4CCN(C)CC4)cc3OC)nc2N1C1CCCC1 as the compound, how does the “percent difference in area” value read?
Its value is -23%.

How did the “percent difference in area” value turn out when CC(C)c1cc(C(C)C)c(CC(=O)NS(=O)(=O)Oc2c(C(C)C)cccc2C(C)C)c(C(C)C)c1 [Avasimibe] was run?
The value was -0.523%.

How did the “percent difference in area” value turn out when Nc1nc(=S)c2[nH]cnc2[nH]1 [6_Thioguanine] was run?
Its value is -37.9%.

Which “percent difference in area” value does the source give for C[C@@H](Oc1cc(-n2cnc3ccc(CN4CCN(C)CC4)cc32)sc1C(N)=O)c1ccccc1C(F)(F)F here?
Its value is -20.5%.

Cc1cccc(-c2[nH]c(C(C)(C)C)nc2-c2ccc3nccnc3c2)n1 was tested. Which “percent difference in area” value did it give?
Its value is -7.49%.

Which “percent difference in area” value does the source give for C/C=C1\NC(=O)[C@H]2CSSCC/C=C/[C@H](CC(=O)N[C@H](C(C)C)C(=O)N2)OC(=O)[C@H](C(C)C)NC1=O [Romidepsin] here?
Its value is -30.5%.

COc1ccc2cc(-c3nc(-c4ccc([S+](C)[O-])cc4)[nH]c3-c3ccncc3)ccc2c1 (stereo not given) [Tie2_kinase_inhibitor] was tested. Which “percent difference in area” value did it give?
Its value is -0.194%.

Which “percent difference in area” value does the source give for O=C(/C=C/c1cccnc1)NCCCCC1CCN(C(=O)c2ccccc2)CC1 here?
Its value is -32.8%.

With CNC(=O)c1cc(COc2nnc(Nc3ccc(Cl)cc3)c3ccoc23)ccn1 [Telatinib] as the compound, how does the “percent difference in area” value read?
Its value is 2.16%.

CCCCCCNC(=O)n1cc(F)c(=O)[nH]c1=O [Carmofur] was tested. Which “percent difference in area” value did it give?
Its value is -3.39%.

Which “percent difference in area” value does the source give for Nc1nccc(Oc2ccc(NC(=O)c3c[nH]cc(-c4ccc(F)cc4)c3=O)cc2F)c1Cl here?
The value was -4.65%.

With CC1(C)C(N(O)C(=O)Nc2ccc(Cl)cc2)N(c2ccc(Cl)cc2)C(=O)N1CC(=O)NN=CC=Cc1ccc([N+](=O)[O-])o1 (stereo not given) [Eeyarestatin_I] as the compound, how does the “percent difference in area” value read?
Its value is -5.38%.

O=C(NOCC1CC1)c1ccc(F)c(F)c1Nc1ccc(I)cc1Cl was tested. Which “percent difference in area” value did it give?
Its value is 4.08%.

With Cn1cnc2c(F)c(Nc3ccc(Br)cc3Cl)c(C(=O)NOCCO)cc21 as the compound, how does the “percent difference in area” value read?
The value was -3.35%.

How did the “percent difference in area” value turn out when CNCCC(Oc1ccc(C(F)(F)F)cc1)c1ccccc1 (stereo not given) [Fluoxetine] was run?
The value was 0.518%.

CNCc1ccc(-c2[nH]c3cc(F)cc4c3c2CCNC4=O)cc1 [Rucaparib] was tested. Which “percent difference in area” value did it give?
Its value is -14.3%.

For C[C@]1(O)C[C@@H](c2nc(-c3ccc4ccc(-c5ccccc5)nc4c3)c3c(N)nccn32)C1 [Linsitinib], which “percent difference in area” value is on record?
Its value is 1.93%.

With C/C=C/C/C=C/CCC(=O)[C@H]1O[C@H]1C(N)=O [Cerulenin] as the compound, how does the “percent difference in area” value read?
Its value is -9.61%.

Which “percent difference in area” value does the source give for COc1cc(Nc2ncc(F)c(Nc3ccc4c(n3)NC(=O)C(C)(C)O4)n2)cc(OC)c1OC here?
Its value is 6.12%.

Which “percent difference in area” value does the source give for Cn1cc(C2=C(c3ccc(Cl)cc3Cl)C(=O)NC2=O)c2ccccc21 here?
The value was -0.391%.

For CC(C)=CCC1=C(O)C(=O)c2ccccc2C1=O [Lapachol], which “percent difference in area” value is on record?
The value was 10.9%.

With Nc1ccn([C@@H]2O[C@H](CO)[C@@H](O)C2(F)F)c(=O)n1 [Gemcitabine] as the compound, how does the “percent difference in area” value read?
The value was -24.6 ± 5.4%.

For CCC[C@H](NC(=O)/C(C#N)=C/c1cccc(Br)n1)c1ccccc1, which “percent difference in area” value is on record?
Its value is 5.71%.

How did the “percent difference in area” value turn out when Cc1cnc(Nc2ccc(OCCN3CCCC3)cc2)nc1Nc1cccc(S(=O)(=O)NC(C)(C)C)c1 [Fedratinib] was run?
The value was -9.15%.

CCOc1cc(N2CCC(O)CC2)ccc1Nc1ncc2c(n1)N(C)c1ccccc1C(=O)N2C was tested. Which “percent difference in area” value did it give?
Its value is -8.79%.

With Nc1nc(Cl)nc2c1ncn2[C@H]1C[C@H](O)[C@@H](CO)O1 [Cladribine] as the compound, how does the “percent difference in area” value read?
Its value is -12.6 ± 2.1%.

How did the “percent difference in area” value turn out when Cc1cc(Nc2cc(N3CCN(C)CC3)nc(/C=C/c3ccccc3)n2)n[nH]1 was run?
The value was -2.84%.

For CNC(=O)c1ccccc1Sc1ccc2c(/C=C/c3ccccn3)n[nH]c2c1 [Axitinib], which “percent difference in area” value is on record?
Its value is -0.398%.

CC[C@@H]1C(=O)N(C)c2cnc(Nc3ccc(C(=O)N[C@H]4CC[C@H](N5CCN(CC6CC6)CC5)CC4)cc3OC)nc2N1C(C)C was tested. Which “percent difference in area” value did it give?
Its value is -16.8%.

With NC(=O)CCCSc1nc(N)nc(-c2c(Cl)cc3c4c(cccc24)COC3)n1 as the compound, how does the “percent difference in area” value read?
Its value is -19.2%.

Which “percent difference in area” value does the source give for C=CS(=O)(=O)NC1CCN(C(=O)CNc2cc(I)c(Cl)cc2OC)CC1 [KRas_G12C_inhibitor_9] here?
Its value is -1.74%.

How did the “percent difference in area” value turn out when CN(N=O)C(=O)N[C@@H](C=O)[C@@H](O)[C@H](O)[C@H](O)CO [Streptozotocin] was run?
Its value is -5.59%.
